GLP-1R agonist = qHTS of GLP-1 Receptor Agonists; 380,000 compounds, 0.007% hits; AID 624172, 2012; Glucagon-like peptide 1 receptor (Homo sapiens), P43220; HEK293 GLP-1R CRE-luciferase, luminescence, 4-6 h; cells express a hypersensitive GLP-1R form; Potency, µM (series often up to 45.6 µM), inactives show at the top dose activation, most hits filed as activators; further: potency means the concentration at half of the fitted maximal effect; % of control where 0% means no effect
GLS inhibitor = qHTS for Inhibitors of Glutaminase (GLS). GLS enzymatic activity, qHTS titration. 410,000 compounds, 0.21% hits. Potency, µM (doses to about 45.5 µM), for the others: at the top dose activity change, negative = inhibition, usual class: inhibitors. AID 624170, 2012; further: potency means the concentration at half of the fitted maximal effect; on the % scale 0 is the no-effect control and ±100 the full control effect
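Enzyme dispensed in phosphate buffer (45 mM, pH 8.2, 0.02% Tween-20), compounds pinned in, then 1 mM L-glutamine solution and the glutamate oxidase–HRP–Amplex Red mix added; fluorescence read immediately and again after 30 min at room temperature.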
KCNH2 WT inh = qHTS for Inhibitors of KCHN2 3.1: Wildtype qHTS; Voltage-gated inwardly rectifying potassium channel KCNH2 (Homo sapiens), Q12809; U2OS, BacMam KCNH2, thallium flux FluxOr; hits give low values; activity change, % at 1.84 µM; 340,000 compounds, 0.37% hits;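 active means maximum activity change below -70%; inconclusive means maximum activity change between -70% and -50%; inactive means maximum activity change above -50%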; further: on the % scale 0 is the no-effect control and ±100 the full control effect
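U2OS cells transduced with wild-type KCNH2 virus are loaded with FluxOr dye for 45 min, and thallium flux is measured in kinetic reads before and after stimulation buffer. Rate constants are normalized to DMSO controls.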
HEK293 tox = qHTS of GLP-1 Receptor Inverse Agonists: Cytotox Screen. 410,000 compounds, 0.13% hits. Potency, µM (series often up to 38.3 µM), without a hit: top-dose activity change, negative = inhibition, usual class: inhibitors. HEK293 cAMP-luciferase reporter cells, luminescence, 24 h;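 further: loss of luciferase light is scored as toxicity; potency means the concentration at half of the fitted maximal effect; on the % scale 0 is the no-effect control and ±100 the full control effect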
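Compound-treated cells are incubated 24 hr at 37 deg C under 5% CO2 after a 12 hour attachment period, then luciferase detection reagent is added and luminescence is measured following 12 min at room temperature; lowered signal indicates toxicity.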
KCNH2 3.1 block = qHTS for Inhibitors of KCHN2 3.1: Mutant qHTS; U2OS KCNH2 3.1, thallium flux FluxOr; hits give low values; 340,000 compounds, 0.95% hits; activity change, % (tested at about 1.8 µM); Potassium voltage-gated channel subfamily H member 2, brain isoform KCNH2 3.1 (human);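 active means maximum activity change below -70%; inconclusive means maximum activity change from -70% to -50%; inactive means maximum activity change above -50%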;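 further: thallium influx rate constant from kinetic fluorescence after stimulation buffer; on the % scale 0 is the no-effect control and ±100 the full control effect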
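Kinetic fluorescence (2 min after stimulation buffer) measures Tl+ influx through KCNH2 3.1 expressed by viral transduction in U2OS cells; the rate constant is normalized against DMSO controls serving as positive and negative references.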
GLP-1R inv ag = qHTS of GLP-1 Receptor Inverse Agonists (Inhibition Mode); Glucagon-like peptide 1 receptor (Homo sapiens), P43220; HEK293 GLP-1R CRE-luciferase, luminescence, 24 h; GLP-1R form is constitutively active; Potency, µM (top dose mostly 38.3 µM), for inactives: at the highest dose activity change, negative = inhibition, usual class: inhibitors; 410,000 compounds, 1.6% hits; further: potency means the concentration at half of the fitted maximal effect; on the % scale 0 is the no-effect control and ±100 the full control effect; nearly all actives have a fitted effect of over 55% in size
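Using stably transfected HEK293 (constitutively active GLP-1R, cAMP-luciferase reporter), compounds were incubated 24 hr and luciferase measured by luminescence.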
Active calls of the source: *; ? = inconclusive; / = not tested or not shown. Only some compounds are listed: those with a hit (about 2.8% of all), similar ones and a draw of the others. Unless noted, the call rests on the fitted dose curve; in most records, active means well fitted curve in the direction sought with a large enough effect; inconclusive means small, poorly fitted or top-dose-only effect, or another doubt; inactive means no such curve, though single readings can be large; an effect the other way counts as inactive or inconclusive.

SMILES	GLP-1R agonist	GLS inhibitor	KCNH2 WT inh	HEK293 tox	KCNH2 3.1 block	GLP-1R inv ag
Cc1[nH]c2ccccc2c1C1=NNC(=Nc2ccc(F)cc2)SC1	-1.7%	10.3%	6.6	?	7.1	11.2µM*
O=Cc1cc(Cl)ccc1OCCN1CCC(Cc2ccccc2)CC1	12.0%	8.3%	?	?	-104.7*	?
C#Cc1ccc(NC(=O)C2(C)CCN2C(=O)c2ccccc2CCc2ccccc2)cc1 (centres undefined)	1.7%	3.9%	/	3.1%	/	?
CCn1cc(C(=O)NCCCN2CC(C)CC(C)C2)c(=O)c2cc(S(=O)(=O)N(C)C3CCCCC3)ccc21 (centres undefined)	4.8%	3.8%	-25.7	-14.9%	-1.3	-27.8%
CCCCC(=O)O[C@]1(C(=O)CO)[C@H](C)C[C@H]2[C@@H]3CCC4=CC(=O)C=C[C@]4(C)[C@@]3(F)[C@@H](O)C[C@@]21C	-2.9%	1.6%	/	/	/	/
Cc1ccnc(Nc2nc3ccccc3o2)n1	-6.1%	-2.5%	3.1	?	3.8	2.51µM*
CCN(c1ccc(OC)cc1)S(=O)(=O)c1ccc(-c2cc(C)no2)s1	19.6%	-10.8%	12.2	-47.3%	-10.2	7.94µM*

Screening results as filed in PubChem BioAssay.
